# Measurements from PubChem BioAssay (NCI).
# Compounds without any hit were thinned out: in the full panel of roughly 83,000, 20% have a hit.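 Treatment: one concentration, 48 hours, 96-well format. Scoring: percent growth, with anything below 10 considered active.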 Active and inactive are the calls of the source.
# Tested on: MDA-MB-468 breast
# Assay: NCI-60 one-dose screen, 48 h (100 = growth as untreated, 0 = no growth, -100 = all killed)
# Conditions: 10 µM unless noted
row,SMILES,growth
1,COC(=O)[C@]12CC[C@@H](C)[C@H](C)[C@@H]1C1=CC[C@@H]3[C@@]4(C)CC(=O)[C@H](O)[C@@](C)(CO)[C@@H]4C(=O)C[C@@]3(C)[C@]1(C)CC2,-4.93% (active)
2,CN1CCN(CC(=O)N(C)c2ccc(N=C(c3ccccc3)c3c(O)[nH]c4ccc(C#N)cc34)cc2)CC1,93.8% (inactive)
3,COc1ccc(S(=O)(=O)NCCCNc2nccc(-c3c(-c4ccc(F)cc4)nc4sccn34)n2)cc1,61.2% (inactive)
4,CCOC(=O)n1ccn(C)c1=S,103% (inactive)
5,Cc1cc2c3c(cccc3c1)C(=O)c1ccccc1-2,63.7% (inactive)
6,COC(=O)[C@]12CC[C@@H](C)[C@H](C)[C@@H]1C1=CC(=O)[C@@H]3[C@@]4(C)C[C@@H](OC(C)=O)[C@H](OC(C)=O)[C@@](C)(COC(C)=O)[C@@H]4C(=O)C[C@@]3(C)[C@]1(C)CC2,35.3% (inactive)
7,Nc1cccc(Cl)c1N,-21.1% (active)
8,CCCCCCN1C(=O)CN=C1Nc1ccc2cc3ccc(NC4=NCC(=O)N4CCCCCC)cc3nc2c1,3.94% (active)
9,CCC/C=C/C=C/C(=O)N[C@@H](Cc1cc(F)cc(F)c1)C(=O)N[C@@H]1C(=O)N2CCC[C@H]2C(=O)N2CCCC[C@H]2C(=O)N[C@@H](C)C(=O)N2C[C@H](C)C[C@H]2C(=O)O[C@H]1C,-0.457% (active)
10,CCOC(=O)C(=O)C=P(c1ccccc1)(c1ccccc1)c1ccccc1,114% (inactive)
11,COc1cc2ccnc(C=O)c2cc1OC,82.5% (inactive)
12,Cc1ccc(-c2nc3c(N=Nc4ccc(S(N)(=O)=O)cc4)c(N)nn3c(N)c2C#N)cc1,5.87% (active)
13,Cc1ccccc1N1C(c2ccccc2)=NNC12C=CC(=O)C=C2Cl (centres undefined),109% (inactive)
14,COc1cccc(C(=O)Nc2cccc(C#Cc3cccc4[nH]nc(N)c34)c2)c1,24.5% (inactive)
15,CCCCNC(=O)Oc1ccc(/C(=C(/C)Cc2ccc(OC)cc2)c2ccc(OCCN(CC)CC)cc2)cc1,76.3% (inactive)
16,C#CCOc1c(OC)cc(C(=O)/C(C)=C/c2cccc(N=[N+]=[N-])c2)cc1OC,24.2% (inactive)
17,CCCCCCCCCCCCNC(=O)N[C@H](C(=O)N[C@H]1/C=C/CCNC(=O)/C=C/[C@H](C)NC1=O)C(C)C,-66.6% (active)
18,CCOC(=O)C(=Cc1ccccc1F)C(=O)OCC,76.7% (inactive)
19,CCc1ccccc1NC(=O)/C(C#N)=C/c1ccc(OC)cc1,108% (inactive)
20,CCCCCCCCNc1ncnc2c1ncn2Cc1nnc2c3ccccc3c(Cl)nn12,40.6% (inactive)
21,COc1cnc2c(c1)C(=O)c1c-2n(CCCN2CCCC2)c(=O)c2cc([N+](=O)[O-])ccc12,-41.1% (active)
22,CC(=O)Nc1cccc(C2=CC(c3ccc(C)cc3)n3ncnc3N2)c1 (centres undefined),92.7% (inactive)
23,CCCCCCCCCCCCCC,110% (inactive)
24,CCCCNC(=O)NS(=O)(=O)Cc1ccccc1,112% (inactive)
